Results as given in PubChem BioAssay (NCATS).
Inconclusive results are not listed. Where a call stands in place of a potency, no number is given. Active and inactive are the calls of the source. Calls come from the whole dose curve; as a rule, active = well fitted inhibition curve with a large enough effect; inconclusive = small, poorly fitted or top-dose-only effect; inactive = flat fitted curve, though single readings scatter.

What follows are compounds tested against Dual specificity protein kinase CLK4 (Homo sapiens) (UniProt Q9HAZ1) (assay: qHTS Assay for Inhibitors of CDC-like Kinase 4 (Kinase-Glo Assay) (AID 1770; note: nearly all actives have a fitted effect of over 65% in size)). Conditions: recombinant Clk4, Kinase-Glo ATP depletion luminescence; series mostly up to 66.7 µM.
Dual specificity protein kinase CLK4 (Homo sapiens), sequence (Q9HAZ1 whole entry, looked up): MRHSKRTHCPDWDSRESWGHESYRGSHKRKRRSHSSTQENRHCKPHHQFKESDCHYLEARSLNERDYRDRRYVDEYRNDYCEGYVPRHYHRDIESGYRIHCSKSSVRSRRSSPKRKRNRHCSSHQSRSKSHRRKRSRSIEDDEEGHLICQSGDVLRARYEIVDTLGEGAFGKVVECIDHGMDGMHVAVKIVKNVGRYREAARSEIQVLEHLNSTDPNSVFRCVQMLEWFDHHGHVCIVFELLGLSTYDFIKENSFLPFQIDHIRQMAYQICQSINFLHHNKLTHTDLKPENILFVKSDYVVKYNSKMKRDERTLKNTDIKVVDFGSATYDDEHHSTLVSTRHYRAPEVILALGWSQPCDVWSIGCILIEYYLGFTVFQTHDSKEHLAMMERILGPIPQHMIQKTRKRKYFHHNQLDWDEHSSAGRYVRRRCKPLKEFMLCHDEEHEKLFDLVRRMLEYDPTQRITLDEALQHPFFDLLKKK
Description: NIH Molecular Libraries Probe Production Centers Network [MLPCN] NIH Chemical Genomics Center [NCGC] MLPCN Grant: 1R03MH084827-01 Assay Submitter (PI): Tom Misteli NCGC Assay Overview: Clk4 (Invitrogen, cat# PV3839) was assayed using ATP and the RS repeat peptide (AnaSpec cat # 61722) as substrates. Following the Clk4 reaction, the remaining ATP levels were detected using Promega Kinase-Glo technology wherein the remaining ATP from the kinase reaction is detected using Ultra-Glo luciferase and D-luciferin which generates a bioluminescence signal from the ATP. The positive control for the assay was TG003 (Sigma-Aldrich, cat# 300801-52-9) which has been described as an inhibitor of Clk 4[1].
NCGC Assay Protocol Summary: Two uL/well of substrate-buffer solution (100 uM RS peptide, 1 uM ATP, 25 mM Tris pH7.5, 10 mM MgCl2, 0.5 mM EGTA, 2.5 mM DTT, 0.01% Triton X-100 final concentration) was dispensed into 1536-well, assay plates (Greiner, solid white medium-binding plates) with Aurora Discovery BioRAPTR Flying Reagent Dispenser (FRD; Beckton-Dickenson). Using a Kalypsys pin tool equipped with a 1536-pin tool, 23 nL of compound solution was transferred to the assay plate. One uL/ well Clk4-buffer solution (25 nM Clk4, 25 mM Tris pH 7.5, 10 mM MgCl2, 0.5 mM EGTA, 2.5 mM DTT, 0.01% Triton X-100, final concentrations) was then added using the FRD yielding a total kinase reaction volume of 3 uL/ well. After 4.5 hours of room temperature incubation, 3 uL Kinase-Glo reagent was added for a final assay volume of 6 uL/ well. Luminescence was detected with the ViewLux plate reader (Perkin Elmer, Waltham, MA) after 5 min incubation using a 5 second exposure time and 2x binning.
Potency is the fitted concentration of half-maximal effect.

Structure (SMILES)	Potency
COc1ccccc1CNc1ncncc1-c1ccccc1Cl	inactive
COc1ccccc1-c1nccc(N2CCN(C)CC2)n1	inactive
COc1ccc(Oc2ncc3nc(-c4ccccc4)c(=O)n(C[C@H]4CCCO4)c3n2)cc1	inactive
Cc1cccc(CNc2ncncc2-c2ccccc2CN(C)C)c1	inactive
COc1cccc(Nc2ncc3nc(-c4cccs4)c(=O)n(C[C@H]4CCCO4)c3n2)c1	inactive
Cc1nc2cnc(N3CCN(C)CC3)nc2n(CCc2ccccc2)c1=O	inactive
COc1cccc(-c2nc(NCCN3CCOCC3)c3ccccc3n2)c1	15.8 µM (active)
COCCn1c(=O)c(-c2cccc(C#N)c2)nc2cnc(OCc3ccccc3)nc21	inactive
COCCn1c(=O)c(CCc2ccccc2)nc2cnc(OCc3ccccc3)nc21	inactive
COc1ccc2[nH]cc(CCNc3ncncc3-c3ccc4c(c3)OCO4)c2c1	8.91 µM (active)
COCCn1c(=O)c(-c2ccc(F)cc2)nc2cnc(Oc3ccccc3)nc21	inactive
Clc1ccccc1-c1ccc2ncnc(NCCN3CCOCC3)c2c1	28.2 µM (active)
Cn1cc(-c2nc3cnc(N4CCNCC4)nc3n(CCc3ccccc3)c2=O)c2ccccc21	inactive
COc1ncc2nc(-c3cccs3)c(=O)n(CCC#N)c2n1	inactive
CCNc1ncc2nc(CCc3ccccc3)c(=O)n(C3CC3)c2n1	inactive
COc1ccc2[nH]cc(CCNc3ncnc4ccc(-c5cccc(C#N)c5)cc34)c2c1	12.6 µM (active)
c1ccc2c(NCCN3CCOCC3)nc(-c3ccoc3)nc2c1	inactive
CN(C)C(=O)c1ccc(-c2cc(NCc3ccccc3)ncn2)cc1	25.1 µM (active)
CN(Cc1ccco1)c1nc(-c2cccnc2)nc2ccccc12	15.8 µM (active)
O=c1c(-c2ccccc2)nc2cncnc2n1Cc1ccccc1	inactive

Structure (SMILES)	Potency
CN(C)c1nc(-c2ccc3c(c2)OCO3)nc2ccccc12	inactive
COc1ccccc1CNc1ncnc2ccc(-c3cccc(NS(C)(=O)=O)c3)cc12	11.2 µM (active)
CCNc1ncc2ncc(=O)n(Cc3ccc(F)cc3)c2n1	7.94 µM (active)
COc1ccc2[nH]cc(CCNc3ncnc4ccc(-c5ccccc5OC)cc34)c2c1	25.1 µM (active)
CN1CCN(c2ncc3nc(-c4cccc(C#N)c4)c(=O)n(CCc4ccccc4)c3n2)CC1	inactive
Clc1ccccc1-c1nc(-n2ccnc2)c2ccccc2n1	1.26 µM (active)
Cc1cnc(CNc2ncnc3ccc(-c4ccccc4Cl)cc23)cn1	15.8 µM (active)
COCCn1c(=O)c(-c2cccc(C#N)c2)nc2cnc(Oc3cccc(Cl)c3)nc21	inactive
COc1cccc(-c2nc(NCc3cccnc3)c3ccccc3n2)c1	25.1 µM (active)
COc1ccc(-c2nc3cnc(N4CCOCC4)nc3n(-c3ccc(OC)cc3)c2=O)cc1	inactive
COc1ccc(Oc2ncc3nc(-c4ccc(F)cc4)c(=O)n(CCC#N)c3n2)cc1	inactive
COc1ccccc1-c1nc(N2CCN(C)CC2)c2ccccc2n1	inactive
Clc1ccccc1-c1nc(Nc2ccncc2)c2ccccc2n1	7.94 µM (active)
COc1cccc(Cn2c(=O)c(CCc3ccccc3)nc3cnc(N4CCN(C)CC4)nc32)c1	inactive
COCCn1c(=O)c(-c2cc(F)cc(F)c2)nc2cnc(N3CCN(C)CC3)nc21	inactive
CN1CCN(c2ncc3nc(-c4cn(C)c5ccccc45)c(=O)n(CCC#N)c3n2)CC1	inactive
CN(C)C(=O)c1ccc(-c2nc(Nc3ccccc3)c3ccccc3n2)cc1	15.8 µM (active)
COc1cccc(Cn2c(=O)cnc3cnc(Nc4cccc(OC)c4)nc32)c1	2.24 µM (active)
COc1ccc(CNc2ncncc2-c2ccccc2OC)c(OC)c1	inactive
c1ccc2c(NCCN3CCOCC3)nc(-c3ccc4c(c3)OCO4)nc2c1	inactive
